Read-outs that look alike come from different tables or passages of the source.
Assays:
AAK1 = details: read-out: apparent Kd, n = 1
AURKA = details: read-out: apparent Kd, n = 1

Substance: Lestaurtinib
- potency estimated from few doses (AAK1; compound concentrations:100 nM and 1000 nM (sheet 'Lestaurtinib' of Supplementary Table 1),run:Lestaurtinib_02606_R2,Plate:MR019): 0.0737 µM
- potency estimated from few doses (AAK1; compound concentrations:100 nM and 1000 nM (sheet 'Lestaurtinib' of Supplementary Table 1),run:Lestaurtinib_02624_R1,Plate:MR020): 0.052 µM
- potency estimated from few doses (AAK1; compound concentrations:100 nM and 1000 nM (sheet 'Lestaurtinib' of Supplementary Table 1),run:Lestaurtinib_02624_R2,Plate:MR020): 0.0666 µM
- potency estimated from few doses (AAK1; compound concentrations:100 nM and 1000 nM (sheet 'Lestaurtinib' of Supplementary Table 1),run:Lestaurtinib_02624_R3,Plate:MR020): 0.0698 µM
- potency estimated from few doses (AAK1; compound concentrations:100 nM and 1000 nM (sheet 'Lestaurtinib' of Supplementary Table 1),run:Lestaurtinib_02724_R1,Plate:MR021): 0.0694 µM
- potency estimated from few doses (AAK1; compound concentrations:100 nM and 1000 nM (sheet 'Lestaurtinib' of Supplementary Table 1),run:Lestaurtinib_02741_R2,Plate:MR023): 0.113 µM
- potency estimated from few doses (AAK1; compound concentrations:100 nM and 1000 nM (sheet 'Lestaurtinib' of Supplementary Table 1),run:Lestaurtinib_02741_R3,Plate:MR023): 0.0897 µM
- potency estimated from few doses (AAK1; compound concentrations:100 nM and 1000 nM (sheet 'Lestaurtinib' of Supplementary Table 1),run:Lestaurtinib_02748_R1,Plate:MR024): 0.0643 µM
- potency estimated from few doses (AAK1; compound concentrations:100 nM and 1000 nM (sheet 'Lestaurtinib' of Supplementary Table 1),run:Lestaurtinib_02748_R2,Plate:MR024): 0.0538 µM
- potency estimated from few doses (AAK1; compound concentrations:100 nM and 1000 nM (sheet 'Lestaurtinib' of Supplementary Table 1),run:Lestaurtinib_02748_R3,Plate:MR024): 0.0687 µM
- potency estimated from few doses (AAK1; compound concentrations:100 nM and 1000 nM (sheet 'Lestaurtinib' of Supplementary Table 1),run:Lestaurtinib_02752_R1,Plate:MR025): 0.0986 µM
- potency estimated from few doses (AAK1; compound concentrations:100 nM and 1000 nM (sheet 'Lestaurtinib' of Supplementary Table 1),run:Lestaurtinib_02765_R3,Plate:MR026): 0.0845 µM
- potency estimated from few doses (AAK1; compound concentrations:100 nM and 1000 nM (sheet 'Lestaurtinib' of Supplementary Table 1),run:Lestaurtinib_02766_R1,Plate:MR027): 0.055 µM
- potency estimated from few doses (AAK1; compound concentrations:100 nM and 1000 nM (sheet 'Lestaurtinib' of Supplementary Table 1),run:Lestaurtinib_02768_R3,Plate:MR028): 0.0801 µM
- potency estimated from few doses (AAK1; compound concentrations:100 nM and 1000 nM (sheet 'Lestaurtinib' of Supplementary Table 1),run:Lestaurtinib_02795_R1,Plate:MR022): 0.0814 µM
- potency estimated from few doses (AAK1; compound concentrations:100 nM and 1000 nM (sheet 'Lestaurtinib' of Supplementary Table 1),run:Lestaurtinib_02795_R3,Plate:MR022): 0.154 µM
- potency estimated from few doses (AAK1; compound concentrations:100 nM and 1000 nM (sheet 'Lestaurtinib' of Supplementary Table 1),run:Lestaurtinib_02802_R1,Plate:MR029): 0.0679 µM
- potency estimated from few doses (AAK1; compound concentrations:100 nM and 1000 nM (sheet 'Lestaurtinib' of Supplementary Table 1),run:Lestaurtinib_02802_R2,Plate:MR029): 0.0507 µM
- potency estimated from few doses (AAK1; compound concentrations:100 nM and 1000 nM (sheet 'Lestaurtinib' of Supplementary Table 1),run:Lestaurtinib_02896_R1,Plate:MR030): 0.0737 µM
- potency estimated from few doses (AAK1; compound concentrations:100 nM and 1000 nM (sheet 'Lestaurtinib' of Supplementary Table 1),run:Lestaurtinib_02896_R3,Plate:MR030): 0.0713 µM
- potency estimated from few doses (AAK1; compound concentrations:100 nM and 1000 nM (sheet 'Lestaurtinib' of Supplementary Table 1),run:Lestaurtinib_03172_R2,Plate:MR031): 0.056 µM
- potency estimated from few doses (AAK1; compound concentrations:100 nM and 1000 nM (sheet 'Lestaurtinib' of Supplementary Table 1),run:Lestaurtinib_03172_R3,Plate:MR031): 0.0668 µM
- potency estimated from few doses (AAK1; compound concentrations:100 nM and 1000 nM (sheet 'Lestaurtinib' of Supplementary Table 1),run:Lestaurtinib_03252_R1,Plate:MR032): 0.0963 µM
- potency estimated from few doses (AAK1; compound concentrations:100 nM and 1000 nM (sheet 'Lestaurtinib' of Supplementary Table 1),run:Lestaurtinib_03260_R1,Plate:MR033): 0.0731 µM
- potency estimated from few doses (AAK1; compound concentrations:100 nM and 1000 nM (sheet 'Lestaurtinib' of Supplementary Table 1),run:Lestaurtinib_03260_R2,Plate:MR033): 0.0778 µM
- potency estimated from few doses (AURKA; compound concentrations:100 nM and 1000 nM (sheet 'Lestaurtinib' of Supplementary Table 1),run:Lestaurtinib_02339_R1,Plate:MR001): 0.02 µM
- potency estimated from few doses (AURKA; compound concentrations:100 nM and 1000 nM (sheet 'Lestaurtinib' of Supplementary Table 1),run:Lestaurtinib_02339_R2,Plate:MR001): 0.018 µM
- potency estimated from few doses (AURKA; compound concentrations:100 nM and 1000 nM (sheet 'Lestaurtinib' of Supplementary Table 1),run:Lestaurtinib_02339_R3,Plate:MR001): 0.0184 µM
- potency estimated from few doses (AURKA; compound concentrations:100 nM and 1000 nM (sheet 'Lestaurtinib' of Supplementary Table 1),run:Lestaurtinib_02364_R2,Plate:MR002): 0.0213 µM
- potency estimated from few doses (AURKA; compound concentrations:100 nM and 1000 nM (sheet 'Lestaurtinib' of Supplementary Table 1),run:Lestaurtinib_02367_R1,Plate:MR003): 0.0163 µM
- potency estimated from few doses (AURKA; compound concentrations:100 nM and 1000 nM (sheet 'Lestaurtinib' of Supplementary Table 1),run:Lestaurtinib_02367_R2,Plate:MR003): 0.0184 µM
- potency estimated from few doses (AURKA; compound concentrations:100 nM and 1000 nM (sheet 'Lestaurtinib' of Supplementary Table 1),run:Lestaurtinib_02367_R3,Plate:MR003): 0.0181 µM
- potency estimated from few doses (AURKA; compound concentrations:100 nM and 1000 nM (sheet 'Lestaurtinib' of Supplementary Table 1),run:Lestaurtinib_02381_R3,Plate:MR004): 0.0175 µM
- potency estimated from few doses (AURKA; compound concentrations:100 nM and 1000 nM (sheet 'Lestaurtinib' of Supplementary Table 1),run:Lestaurtinib_02407_R1,Plate:MR005): 0.0163 µM
- potency estimated from few doses (AURKA; compound concentrations:100 nM and 1000 nM (sheet 'Lestaurtinib' of Supplementary Table 1),run:Lestaurtinib_02407_R2,Plate:MR005): 0.0183 µM
- potency estimated from few doses (AURKA; compound concentrations:100 nM and 1000 nM (sheet 'Lestaurtinib' of Supplementary Table 1),run:Lestaurtinib_02407_R3,Plate:MR005): 0.0182 µM
- potency estimated from few doses (AURKA; compound concentrations:100 nM and 1000 nM (sheet 'Lestaurtinib' of Supplementary Table 1),run:Lestaurtinib_02422_R1,Plate:MR006): 0.0153 µM
- potency estimated from few doses (AURKA; compound concentrations:100 nM and 1000 nM (sheet 'Lestaurtinib' of Supplementary Table 1),run:Lestaurtinib_02422_R2,Plate:MR006): 0.0074 µM
- potency estimated from few doses (AURKA; compound concentrations:100 nM and 1000 nM (sheet 'Lestaurtinib' of Supplementary Table 1),run:Lestaurtinib_02437_R1,Plate:MR007): 0.0209 µM
- potency estimated from few doses (AURKA; compound concentrations:100 nM and 1000 nM (sheet 'Lestaurtinib' of Supplementary Table 1),run:Lestaurtinib_02437_R2,Plate:MR007): 0.0218 µM
- potency estimated from few doses (AURKA; compound concentrations:100 nM and 1000 nM (sheet 'Lestaurtinib' of Supplementary Table 1),run:Lestaurtinib_02437_R3,Plate:MR007): 0.00354 µM
- potency estimated from few doses (AURKA; compound concentrations:100 nM and 1000 nM (sheet 'Lestaurtinib' of Supplementary Table 1),run:Lestaurtinib_02438_R1,Plate:MR008): 0.0154 µM
